Test results taken from PubChem BioAssay AID1117319 (Southern Research Institute, 2015).
The whole screen tested about 260,000 compounds, of which about 1,500 (0.58%) were called active. Roughly 5% stayed inconclusive and do not appear here.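 The calls were made as follows: active = inhibition above a set limit at one or more doses, reproduced on every date tested; inconclusive = results disagree between test dates, or hit never tested in dose response; inactive = the rest.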 Only a sample is shown. Potency and affinity values are given separately.

Target: Virion infectivity factor (Human immunodeficiency virus type 1 group M subtype B (isolate BH10)) + Virion infectivity factor (Human immunodeficiency virus type 1 group M subtype B (isolate BRU/LAI)) + Virion infectivity factor (Human immunodeficiency virus type 1 group M subtype B (isolate PCV12)) + Virion infectivity factor (Human immunodeficiency virus type 1 group M subtype B (isolate HXB2)) + DNA dC->dU-editing enzyme APOBEC-3G (Homo sapiens) (UniProt P69720+P69721+P69722+P69723+Q9HC16)
Assay: inhibitors of Vif binding to APOBEC3G peptide, primary screen, biochemical, TR-FRET, GST-Vif 1-94, biotin-A3G peptide, dose response retest (AID 1117319);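 also: Vif residues 1-94 fused to GST binding biotinylated APOBEC3G peptide 110-148; 0% = full assay without inhibitor and 100% = GST in place of GST-Vif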
Details: stronger effect = higher value

inhibition, inactive:
Cc1n[nH]c(=S)n(/N=C/c2cccs2)c1=O -1.81%, Cc1nn2c(=S)[nH]nc2[nH]c1=O 14.1%, COC(=O)[C@H]1C[C@@H]1[C@H](NC(=O)OCc1ccccc1)c1ccccc1 -8.43%, COC(=O)[C@H]1C[C@@H]1[C@H](NC(=O)[C@H]1C[C@@H]1[C@H](NC(=O)OCc1ccccc1)c1ccccc1)c1ccccc1 25.9%, Cc1ccc2cc3cc(C(=O)NCCCN4CCCC4)oc3nc2c1 -1.36%, CC1=NN(c2cc(Cl)c(S(=O)(=O)O)cc2Cl)C(=O)C1 8.79%, O=C(O)C1=NN(c2ccccc2)C(=O)C1 13.7%, COCCCn1c(SCC(N)=O)nnc1-c1ccccc1 2.76%, C=CCN1C(=O)/C(=C/c2ccsc2)SC1=S 21.3%, COc1ccc(CN(CC(=O)NC2CCCC2)C(=O)c2onc(C(N)=O)c2N)cc1 30.2%, COc1cccc(CN2C(=O)CN(C3CCCCC3)C(=O)C2c2ccc(F)cc2)c1 (stereo unspecified) 1.82%, Cc1ccc(OC(=O)c2cccnc2)cc1 -1.57%, CC1=CC(C)(C)Nc2ccc(OC(=O)CN3C(=O)c4ccccc4C3=O)cc21 19.2%, CC1=CC(C)(C)Nc2ccc(OC(=O)c3ccco3)cc21 16.4%, CC1=CC(C)(C)Nc2ccc(OC(=O)CCN3C(=O)c4ccccc4C3=O)cc21 3.55%, CC(Oc1ccccc1F)C(=O)/C=C/N(C)C (stereo unspecified) 5.44%, O=C(Nc1ccc(Oc2ccccc2)nc1)C1CCCCN1Cc1ccco1 (stereo unspecified) 9.99%, O=C(Nc1cccnc1)c1ccc(S(=O)(=O)c2ccccc2)cc1 -0.77%, O=C(NCc1ccccc1)C(=O)NCC1OCCCN1S(=O)(=O)c1cccs1 (stereo unspecified) -3.27%, NC(=O)Nn1c(CCC(=O)O)ccc1-c1ccc(F)cc1 4.46%, NC(=O)Nn1c(CCC(=O)O)ccc1-c1ccc(Cl)cc1 3.68%, Cc1nc(-c2cc(C#N)c(Sc3cccc(C(F)(F)F)c3)nc2C)cs1 -11.1%, COCCN(C(=O)COC(=O)c1cc2ccccc2cc1O)c1c(N)n(Cc2ccccc2)c(=O)[nH]c1=O 0.53%, CCOc1ccc(C(=O)Nc2ccc(N3CCCC3)cc2)cc1 -1.32%, CCOc1c(Cl)cc(CNc2ccc(N3CCCC3)cc2)cc1OC -0.34%, Cc1ccc2cc(CN(CCN(C)C)C(=S)Nc3ccccc3)c(=O)[nH]c2c1C 17%, CCOc1ccc(C2CC(=O)NC(SC)=C2C#N)cc1 (stereo unspecified) -1.81%, CS/C(=N\S(=O)(=O)c1cccs1)Nc1ccc(Cl)cc1 3.6%, COc1ccc(C2C(C(=O)Nc3ccc(F)cc3)=C(C)Nc3nc(CCCO)nn32)cc1 (stereo unspecified) -0.37%, COc1ccc(OC)c(C2C(C(=O)Nc3ccccc3OC)=C(C)Nc3nc(CCCO)nn32)c1 (stereo unspecified) 18.4%, OCCN(CCO)c1ccc2ccccc2c1 9.83%, Nc1ccc(C(=O)N(CCO)CCO)cc1 2.26%, CN(CC(=O)Nc1ccc(F)cc1)C(=O)C1CCCC1 -2.12%, O=c1c2c3c(sc2n(CCN2CCCCC2)c(=O)n1Cc1ccco1)CCCCC3 30.5%, O=C(Cn1c(=O)n(Cc2ccco2)c(=O)c2c3c(sc21)CCCC3)Nc1ccccc1 -1.14%, FC(F)(F)c1cnc(Oc2ccc(-c3nnco3)cc2)c(Cl)c1 -4.28%, Oc1ccc(Br)cc1/C=N/n1c(COc2ccccc2)n[nH]c1=S 23.7%, Cc1ccc(S(=O)(=O)Cc2ccc(C(=O)NCc3cccs3)o2)cc1 2.29%, CSc1ccccc1NC(=O)c1cccnc1 -0.88%, CCN=c1scc(C)n1/N=C/c1ccsc1 24.1%, CN=c1scc(C)n1/N=C/c1ccc(O)cc1O 6.79%, C=C(C)CN=c1scc(C)n1/N=C/c1ccco1 7.84%, CCN=c1scc(C)n1/N=C/c1cc(Br)c(O)c(OC)c1 10.6%, CN=c1scc(C)n1/N=C/c1ccc(O)cc1 3.18%, CN=c1scc(C)n1/N=C/c1cc(Br)c(O)c(Br)c1 27.7%, O=C(Oc1coc(CSc2ncccn2)cc1=O)c1cccc([N+](=O)[O-])c1 -1.78%, O=C(Cc1ccccc1[N+](=O)[O-])NCC(=O)c1ccc2c(c1)OCO2 -9.24%, CC(CCc1ccccc1)N(C)CC(O)c1cccc([N+](=O)[O-])c1 (stereo unspecified) -11.1%, Nc1ccn([C@@H]2O[C@H](CNCc3cccc(OC4CCCC4)c3)[C@@H](O)[C@H]2O)c(=O)n1 3.81%, COc1ccc([C@@H]2C[C@@H](c3ccccc3)Oc3cc(OC)cc(OC)c32)cc1 -2.19%, Clc1ccc(OCCCc2nc(-c3cccnc3)no2)c(Cl)c1 21.6%, CC(C)c1ccc(-c2nc(N3CCCCC3)[nH]c(=O)c2C#N)cc1 -2.18%, N#Cc1c(N2CCN(c3ccc(F)cc3)CC2)nc(N)c2c(N)nc3c(c12)CC(=O)N3C1CC1 1.08%, CN(CCC#N)C(=O)COC(=O)c1ccc(Cl)cc1O 6.5%, COc1ccc(-n2nnnc2-c2cnc3cc4c(cc3c2C)OCO4)cc1 2.05%, O=C(Cn1c2c(c(-c3ccccc3Cl)cc1=O)CCC2)NCCCN1CCOCC1 22.2%, CCCCNC(=O)Cn1c2c(c(-c3ccccc3Cl)cc1=O)CCC2 11.2%, CC(=O)c1ccc(NC(=S)N2CCCC(C(F)(F)F)C2)cc1 (stereo unspecified) -3.97%, Cc1ccc(C2C3=C(CCCC3=O)Nc3[nH]c(=S)[nH]c(=O)c32)cc1 (stereo unspecified) 15.3%, COC(=O)C1=C(C)Nc2[nH]c(=S)[nH]c(=O)c2C1c1ccc(O)cc1 (stereo unspecified) -3.71%, COc1ccc(Nc2ccc([N+](=O)[O-])cc2[N+](=O)[O-])cc1 -7.01%
